Bioassay records deposited in PubChem BioAssay by several laboratories.
ALR H2O2 inh: blocks human ALR sulfhydryl oxidase activity; purified ALR, DTT oxidation, H2O2 HRP-luminol luminescence; inhibition, % (test concentration not listed); 3.8% of 290,000 active; P55789; AID 485317;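 active = mean replicate inhibition above about 79%, with every replicate also reaching it, limit read from the data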
Target sequence (P55789 whole entry, looked up): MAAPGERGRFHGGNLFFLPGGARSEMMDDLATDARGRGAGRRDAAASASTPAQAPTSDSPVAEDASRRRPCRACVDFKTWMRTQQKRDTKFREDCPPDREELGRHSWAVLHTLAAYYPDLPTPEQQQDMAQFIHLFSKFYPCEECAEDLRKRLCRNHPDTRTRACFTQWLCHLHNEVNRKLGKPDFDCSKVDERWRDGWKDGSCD
eIF4H inh: inhibitors of RNA binding by human eIF4H; eIF4H fluorescence polarization binding assay; inhibition, % at 35 µM; 0.94% of 290,000 active;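 also: calls also rest on retests at 20 µM and on dose response follow-up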
PABP polyA inh: blocks human PABP binding to poly(A) RNA; P11940; fluorescence polarization; 1% of 290,000 active; inhibition, % at 35 µM;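 also: calls also rest on retests at 20 µM and on dose response follow-up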
UBC9 SUMO inh: SUMOylation inhibition; P63279; HTRF SUMOylation assay, SAE1/SAE2 + UBC9, in vitro; inhibition, % at 35 µM; 0.36% of 290,000 active; AID 2006; in the data active = inhibition above about 50%, passing the limit was not always enough
MLLE-PAM2 inh: blocks PAM2 peptide binding to the PABP1 MLLE domain; P11940; GST-MLLE / FITC-PAM2 fluorescence polarization; inhibition, % at 20 µM; 0.36% of 360,000 active; AID 588489; in the data active = inhibition above about 35%, passing the limit was not always enough;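 also: plate controls were DMSO wells with GST-MLLE for no effect and wells lacking GST-MLLE protein for full effect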
Efflux pump mplx: blocks antifungal efflux pumps in multiplex yeast assay; S. cerevisiae Candida pump triplex, Nile Red efflux; inhibition, % at 10 µM; 0.44% of 330,000 active; AID 485275;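 active = plate passing quality check with inhibition over a set limit, or well fluorescence over plate mean plus 4 SD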;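 also: Nile Red retained in pooled yeast measured as flow cytometry median fluorescence; 0% = buffer negative control and 100% = Enniatin B positive control; higher means more Nile Red kept so more efflux inhibition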
Active calls of the source: *; . = not tested or not shown; + = active, no number. Sampled rows, rich in hits. Any-hit rate of the full collection: about 4.7%. Unless noted, no rule for the calls is given here.

SMILES	ALR H2O2 inh	eIF4H inh	PABP polyA inh	UBC9 SUMO inh	MLLE-PAM2 inh	Efflux pump mplx
CN(C)c1ccc(C(=O)Nc2ccc(S(=O)(=O)Nc3nccs3)cc2)cc1	-7	-7	-13	5	-5	0
Cc1c(CN2CCC(CO)(CC3CCCCO3)CC2)cnn1C (stereo not given)	-2	-9	-12	4	9	0
CCCCN(C)CC(O)Cn1cc(/C=C/C(=O)c2ccc(C)cc2)c2ccccc21 (stereo not given)	-4	4	-15	11	-42	0
Cc1cccn2c(=O)c3cc(C#N)c(=NC(=O)c4ccccc4)n(Cc4ccco4)c3nc12	89*	.	.	.	21	0
Cc1ccc(-n2c(SCC(=O)N3CC(=O)Nc4ccccc43)nc3ccccc3c2=O)cc1	98*	-9	8	10	1	0
O=C(O)c1ccc(-n2c(/C=C/c3cccc([N+](=O)[O-])c3)nc3ccccc3c2=O)cc1	90*	0	10	2	-7	3
Cc1cc(Nc2ccc(Cl)cc2)n(-c2cccc(Cl)c2)n1	51	9	4	13	-19	0
O=C1CSC(c2ccccc2[N+](=O)[O-])N1c1ccc(O)cc1 (stereo not given)	-16	4	-7	2	20	0
C/C(=N/NC(=O)c1sc(NS(=O)(=O)c2ccc(C)cc2)nc1C)c1sc(N)nc1C	99*	10	-7	28	2	0
COc1cc(/C=C/C(=O)OCC(=O)Nc2ccccc2Sc2ccc(Cl)cc2)ccc1O	91*	-13	20	-12	-5	0
O=C(Nc1ccc(N2C(=O)C3C4C=CC(C4)C3C2=O)cc1)Nc1cccnc1 (stereo not given)	-6	15	20	56*	3	0
Cc1cccnc1NC(=O)c1ccc(C(=O)c2ccccc2)cc1	0	.	.	.	-4	0
CC1C/C(=C/c2cccn2C)C(=O)/C(=C/c2cccn2C)C1 (stereo not given)	-3	58*	93*	10	160	0
C=CCc1c(C)nc(SCc2nc3ccccc3c(=O)[nH]2)[nH]c1=O	7	-8	-12	9	22	0
COc1ccc2c(c1OC)C(=O)OC2C1c2c(cc3c(c2OC)OCO3)CCN1C (stereo not given)	2	-8	3	27	2	0
O=C(CCl)NCc1cc(-c2ccc(Cl)cc2)no1	97*	8	6	4	-11	0
N#CC1=C(N)Oc2n[nH]c(-c3ccccc3)c2C1c1cccnc1 (stereo not given)	16	0	-1	10	5	0
Cc1nnc(N2C(=O)C(O)=C(C(=O)c3ccco3)C2c2ccc(C(C)C)cc2)s1 (stereo not given)	97*	52*	+	10	31	0
CCC(C)C(NS(=O)(=O)c1ccc(C)cc1)C(=O)N1CCOCCOCCOCC1 (stereo not given)	-6	6	7	-1	-16	0
Cc1ccc(C(=O)Nc2sc3c(c2C(=O)O)CCCCC3)o1	37	-6	6	20	31	0
O=[N+]([O-])c1cccc(C(=S)N2CCCC2)c1	1	-13	-7	-1	4	0
Cc1nn2c(c1-c1ccccc1)NC1=C(C(=O)CCC1)C2c1ccccc1 (stereo not given)	14	5	7	38	-1	0
COc1ccc(NC2CCCN(C(=O)CCc3ccccc3F)C2)cc1 (stereo not given)	100*	1	0	9	9	0
NNc1nc(-c2ccccc2)cs1	99*	-8	-17	8	4	0
CCCCn1[nH]c(-c2ccccc2)cc1=O	8	4	9	80*	30	0
SMILES	ALR H2O2 inh	eIF4H inh	PABP polyA inh	UBC9 SUMO inh	MLLE-PAM2 inh	Efflux pump mplx
Cc1ncc(CO)c(CNc2ccc(-c3nc4ccccc4[nH]3)cc2)c1O	98*	48	23	-8	12	0
O=C(CNC(=O)c1ccc(F)cc1)NCc1ccc(S(=O)(=O)N2CCOCC2)cc1	.	.	.	.	17	.
COc1ccc(C(=O)Nc2ccc(-c3nnn(CC(=O)NCc4ccco4)n3)cc2)cc1	2	11	-6	61*	-13	0
O=C(Nc1ccc2snnc2c1)N1CCSCC1	93*	-9	-4	2	15	0
CC1=CC(C)(C)[N+](C)(C)c2ccccc21	-2	-8	62*	9	-98	0
COC(=O)CCCC1=CC2=CC(=O)C(C)(OC(=O)c3cccs3)C(=O)C2=CN1Cc1ccco1 (stereo not given)	-42	61*	50*	21	10	0
Cc1cc(C)nc(NS(=O)(=O)c2ccc(NC(=O)c3ccccc3C)cc2)n1	-10	1	-1	-11	-8	0
Cc1ccc(S(=O)(=O)N2CCOCC2)cc1C(=O)N1C(=O)c2cccc(N)c2C1=O	.	57*	71*	32	10	0
Cc1cccc(-n2c(O)c(C=Nc3c(C)n(C)n(-c4ccccc4)c3=O)c3ccccc3c2=O)n1	.	-12	0	8	20	0
NC(=O)c1c(NC(=O)CSc2nnc(-c3ccco3)n2-c2ccccc2)sc2c1CCC2	97*	87*	86*	49	-9	0
COc1ccc2oc3cc(C)[n+]([O-])c(-c4ccc(C)cc4)c3c2c1	93*	-8	5	12	5	0
O=C1/C(=C\c2ccco2)SC(=S)N1C1CCCCC1	47	57*	6	23	.	0
CC1Cc2ccccc2N1C(=O)c1ccc2snnc2c1 (stereo not given)	-2	-4	-4	-3	11	0
Cc1ccc2nc(N3CCCCC3)c(C=O)c(=O)n2c1	20	-3	2	4	.	0
CCS(=O)(=O)c1ccc2oc(Nc3cccc(OC)c3)nc2c1	97*	5	1	11	-11	0
COc1cc(NS(=O)(=O)c2ccc(Nc3nc(-c4ccccc4)cs3)cc2)nc(OC)n1	96*	-13	-4	-9	11	0
COc1ccc(CNC(=O)c2cccc3c2C(=O)N(CC2CCCO2)C3)cc1 (stereo not given)	88*	0	-7	-4	-7	0
Cc1cc(-c2ccccc2)c2c(=O)n(-c3ccccc3)[nH]c2n1	99*	-14	2	-19	7	0
COC1(OC)N=C(N)C2(C#N)C(c3ccccc3)NC(C)=CC12C#N (stereo not given)	-3	-10	-4	8	-4	0
O=[N+]([O-])c1cccc(N/N=C/c2cc([N+](=O)[O-])ccc2O)c1	96*	0	1	5	0	0
CCc1ccc(OCC(=O)N/N=C2\CC(=O)c3ccccc32)cc1	-61	5	24	87*	5	0
O=C(N/N=C/c1ccc(N2CCOCC2)s1)c1ccccc1Cl	88*	56	-2	10	2	-1
CCCCn1c(N)c(N(C(=O)CSc2nnnn2-c2ccccc2C)C2CCCC2)c(=O)[nH]c1=O	.	.	.	.	-20	.
COc1ccc(NC(=O)C2CC(=O)N(c3ccccc3F)C2)cc1S(=O)(=O)N1CCCCC1 (stereo not given)	.	.	.	.	-14	.
O=C1C2CCCN2C(=O)N1CCCCN1CCN(c2ccc(F)cc2)CC1 (stereo not given)	17	-10	-8	19	13	0
O=c1[nH]c(/C=C\c2ccccc2F)nc(O)c1[N+](=O)[O-]	97*	-6	16	10	14	0
CCOc1ccc2nc(SC3CC(=O)N(c4ccccc4)C3=O)sc2c1 (stereo not given)	6	-1	0	14	11	0
CCOc1ccc(S(=O)(=O)N(C)CC(=O)NCCN2CCOCC2)cc1	2	-4	-2	-7	-5	0
